Experimental findings from PubChem BioAssay (NCI) are described below.

About 79,000 compounds went through this panel and 15% of them were active in at least one assay; those are over-represented in the sample as a whole. Unmarked numbers belong to inactive results. Active and inactive are the calls of the source. Cut-off read from the data, not from the text of the source: active = growth inhibition above about 70%; inactive = the rest.

One assay can be described thus: NCI Yeast Anticancer Drug Screen. Data for the cln2 rad14 strain (AID 165).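 Note: 0% = growth equal to vehicle treated cultures.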 The settings on record: S. cerevisiae cln2 rad14 strain, at 50.0 µM, active compounds read high. The procedure, abridged: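 Yeast carrying cln2 and rad14 alterations (cell cycle control and DNA damage repair) were exposed to compounds. Growth inhibition was measured against vehicle-treated controls.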
As for `Nc1nc(=O)n(CCCCCCc2ccccc2)cc1-c1ccc(Cl)c(Cl)c1`, the growth inhibition is 83.7% (active).

As for `COc1ccc2c(c1)C1(C)CCC(=O)C(C)=C1CC2` (stereo not drawn), the growth inhibition was 7.75%.

For the compound `CCCCCCCCCCCCOC1OC(COC(C)=O)C(OC(C)=O)C(OC(C)=O)C1OC(C)=O` (stereo not drawn) (tested in a mixture with another compound), the growth inhibition was -22.2%.

For `c1ccc(C(=C2CCC2)c2c3ccccc3cc3ccccc23)cc1`, the growth inhibition is 5.8%.

In the case of `COc1cccc(-c2nsc(=O)o2)c1`, the growth inhibition is -1.4%.

As for `CC1C(c2ccccc2)OC(c2ccccc2)N1C` (stereo not drawn), the growth inhibition was 55.4%.

As to `O=C(NO)Oc1cccc2ccccc12`, the growth inhibition was 6.75%.

Take `c1ccc2c(c1)CSc1ccccc1-2`: the growth inhibition is -12.2%.

With `CN(C)N=Nc1ccccc1`, the growth inhibition is 15.4%.

Take `Cc1cccc(-c2cccc(C)c2C)c1C`: the growth inhibition was 11.7%.

As to `COc1ccc(-c2coc3cc(O)cc(O)c3c2=O)cc1`, the growth inhibition is 31.7%.

For the compound `COc1cc(Nc2cnc3ccc(C(F)(F)F)cc3n2)cc(OC)c1OC`, the growth inhibition was -0.8%.

As to `O=C(O)c1[nH]ncc1[N+](=O)[O-]`, the growth inhibition was 11.3%.

A further assay in a line: NCI Yeast Anticancer Drug Screen. Data for the bub3 strain (AID 167). The settings on record: S. cerevisiae bub3 mutant strain, at 50.0 µM, active compounds read high. The procedure, abridged:
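Screening used yeast with an engineered genetic alteration affecting cell cycle control. Compound-exposed cultures were compared with vehicle cultures, and reduced growth was taken as inhibition.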
For the compound `CC(C)C1OCC(CO)([N+](=O)[O-])CO1` (stereo not drawn), the growth inhibition was 1.35%.

For `CSc1nc(C)c2c(n1)N(c1ccc(Cl)cc1)CC2`, the growth inhibition was -17.2%.

`CCc1cccc(CC)c1NC(=O)/C=C/C(=O)O`: the growth inhibition was -4.2%.

Regarding `CCn1c(S)c(N=NC(=S)c2ccc3ccccc3n2)c2ccccc21`, the growth inhibition is 17.4%.

Turning to `O=C(O)CNC(=O)NC(Cc1ccccc1)C(=O)O` (stereo not drawn), the growth inhibition is 18.6%.

As for `OC/C(I)=C(I)\C(I)=C(\I)CO`, the growth inhibition is 98.7% (active).

On to `CC(=O)C(N)=NCc1ccccc1`, for which the growth inhibition is 25.8%.

In the case of `Cc1cc2ccccc2nc1-c1ccncc1`, the growth inhibition was -6.75%.

With `CC(C)(C)C1=NC(S)NC(CCC(=O)Nc2ccccc2[N+](=O)[O-])=C1` (stereo not drawn), the growth inhibition was 8.05%.

`COc1ccc2cc(C(=O)c3ccccc3)c(=O)oc2c1`: the growth inhibition is 12.2%.

Regarding `CCCCCCC1=CCCC1=O`, the growth inhibition is 2.55%.

Regarding `N#Cc1cccc(O)c1`, the growth inhibition is 13.7%.

In the case of `O=C(c1nc2ccccc2[nH]c1=O)C(O)c1ccccc1` (stereo not drawn), the growth inhibition is -12.8%.

Regarding `O=c1[nH]c2cc([N+](=O)[O-])ccc2nc1/C(=N/Nc1ccccc1)C(O)c1ccco1` (stereo not drawn), the growth inhibition is 6.65%.

As to `CSc1ccc(OC(=O)Nc2ccc(Cl)c(Cl)c2)cc1C`, the growth inhibition is 94.7% (active).

As to `Cc1cc(O)c(C(C)C)cc1NC(=S)Nc1ccc(S(=O)(=O)c2ccc(NC(=S)Nc3cc(C(C)C)c(O)cc3C)cc2)cc1`, the growth inhibition was 6.65%.

In the case of `CC1=C/C(=N\O)C(C(O)(C(F)(F)F)C(F)(F)F)C(C)(C)C1` (stereo not drawn), the growth inhibition was -7.35%.

In the case of `COc1cc2c(cc1OC)C(O)C(O)(CO)C(C(=O)O)C2c1cc(OC)c(OC)c(OC)c1` (stereo not drawn), the growth inhibition was 25.1%.

As to `O=C1SCC(O)=C1/C=N/Nc1nc2ccccc2o1`, the growth inhibition is 13.2%.

On to `CC(=O)OCC1OC(n2nc(C#N)c(C#N)n2)C(OC(C)=O)C1OC(C)=O` (stereo not drawn), for which the growth inhibition was -5.85%.

For `C/C=C/C=C1/OC(C)=C(C(=O)OCC)C1=O`, the growth inhibition is -8.95%.

As to `CCN(CC)CC#CCCCN(CC)CC`, the growth inhibition is -44.5%.

Take `CCOC(=O)/C(C#N)=C(O)\C(=C\c1ccc(Cl)cc1)NC(=O)c1ccc(NC(C)=O)cc1`: the growth inhibition was -8.1%.

Consider `CCC1(C)N=C(N)Nc2nc3ccccc3n21` (stereo not drawn), for which the growth inhibition is 0.4%.

Consider `CCNC(=O)c1csnn1`, for which the growth inhibition was -18.1%.

Regarding `C[N+]1(CCC[N+]2(C)CCC3(CCCCC3)CC2)CCOCC1`, the growth inhibition was -1.55%.

Take `Cc1ccc2c(c1)CCC(=O)O2`: the growth inhibition is 10.4%.

For `Nc1nc(=O)n(CCCCCCc2ccccc2)cc1-c1ccc(Cl)c(Cl)c1`, the growth inhibition was 3.65%.

Consider `COc1ccc2c(c1)C1(C)CCC(=O)C(C)=C1CC2` (stereo not drawn), for which the growth inhibition was 14.8%.

`CCCCCCCCCCCCOC1OC(COC(C)=O)C(OC(C)=O)C(OC(C)=O)C1OC(C)=O` (stereo not drawn) (tested in a mixture with another compound): the growth inhibition is -2.45%.

`c1ccc(C(=C2CCC2)c2c3ccccc3cc3ccccc23)cc1`: the growth inhibition was -17.9%.

With `COc1cccc(-c2nsc(=O)o2)c1`, the growth inhibition is 52.6%.

As to `CC1C(c2ccccc2)OC(c2ccccc2)N1C` (stereo not drawn), the growth inhibition is 9.7%.

Take `O=C(NO)Oc1cccc2ccccc12`: the growth inhibition is -3.3%.

Consider `c1ccc2c(c1)CSc1ccccc1-2`, for which the growth inhibition was 7%.
